{"source": "PubChem BioAssay (NCATS)", "note": "Records with an inconclusive call do not appear. A call without a number means that no potency is given here. The source made the active and inactive calls. Calls follow the shape of the dose curve; as a rule, active = well fitted cell-killing curve with a large enough effect; inconclusive = small, poorly fitted or top-dose-only effect, or effect the other way; inactive = flat fitted curve, though single readings scatter. Potency is read from the fitted curve at half-maximal effect."}
{"assay": "MultiTox-Fluor Cytotoxicity Assay - LYMP1-002 - Live Cells (AID 955)", "details": "LYMP1-002 lymphoblastoid live-cell protease fluorescence viability; series mostly up to 46.1 µM", "source_text": "NIH Chemical Genomics Center [NCGC]\nNIH Molecular Libraries Screening Centers Network [MLSCN]\nNational Institutes of Environmental Health Sciences [NIEHS]\nNational Toxicology Program [NTP]\nWe have developed a 1536-well cell-based assay for quantitative high throughput screening (qHTS) against a number of cell lines to determine in vitro cytotoxicity of small molecules. This particular assay uses a human lymphoblastoid cell line (LYMP1-002) purchased from Coriell Institute.\nNCGC Assay Protocol Summary:\nThe MultiTox-Fluor Cytotoxicity Assay (Promega) is a homogeneous method to simultaneously measure the relative number of live and dead cells in culture by detecting changes in cell membrane integrity. There are two fluorogenic peptide substrates in the assay reagent. Viable cells are determined when the cell-permeant substrate (GF-AFC) enters the cell and is cleaved by protease from live cells resulting in liberated fluorophore. This live-cell protease activity restricted to viable cells is proportional to cell number. The dead cells are determined by using fluorogenic cell-impermeant peptide substrate (bis-AAF-R110) which cleaved by dead cell proteases leaking from damaged cell membrane.\nUsing the MultiTox-Fluor Cytotoxicity Assay, the relative number of live cells was measured in the lymphoblastoid cell line with complete culture medium following compound treatment for 16 hours. The assay was performed in opaque black Kalypsys 1536-well plates. In the screen, tetraoctylammonium bromide was used as positive control. Library compounds were measured for their ability to cause acute toxicity in the cell line, as reflected by a decrease in live cell protease activity, in a concentration-dependent manner. […] AC50 values were determined from concentration-response data modeled with the standard Hill equation.\nqHTS protocol for MultiTox-Fluor Cytotoxicity assay\n[Step] [Parameter] [Value] [Description]\n1. Reagent; 5 uL; 2500 lymphoblastoid cells/well\n2. Time; 5 hr; 37 C incubation\n4. Controls; 23 nL; Tetraoctylammonium bromide 6.4pM to 92 uM\n5. Time; 16 hr; 37 C incubation\n6. Reagent; 5 uL; MuliTox-Fluor Assay reagent\n7. Time; 60 min; Room Temperature\n8. Detection; live-cell fluorescence (Ex/Em=405/510); EnVision plate reader\nKeywords: cell viability, cytotoxicity, lymphoblastoid cell line, fluorescence, NTPHTS, NTPHTS_NCGC, NIEHS, EPA, DSSTox, MLSMR, MLSCN, NIH Roadmap, qHTS, NCGC"}
{"compound": "C(=NC1CCCCC1)=NC1CCCCC1", "Potency": "inactive"}
{"compound": "Clc1ccc(C(c2ccc(Cl)cc2)C(Cl)Cl)cc1", "Potency": "inactive"}
{"compound": "O=C1C2(Cl)C3(Cl)C4(Cl)C(Cl)(Cl)C5(Cl)C3(Cl)C1(Cl)C5(Cl)C24Cl", "note": "(stereo unspecified)", "Potency": "31.6 µM (active)"}
{"compound": "Nc1ccccc1C(=O)OCCc1ccccc1", "Potency": "inactive"}
{"compound": "[Cd+2].[Cl-].[Cl-]", "Potency": "inactive"}
{"compound": "FC(F)(F)c1ccc(Cl)cc1", "Potency": "inactive"}
{"compound": "ClC1=C(Cl)C2(Cl)C3C(Cl)C(Cl)CC3C1(Cl)C2(Cl)Cl", "note": "(stereo unspecified)", "Potency": "inactive"}
{"compound": "Oc1c(Br)c(Br)c(Br)c(Br)c1Br", "Potency": "inactive"}
{"compound": "CC(=O)[O-].CC(=O)[O-].O.O.[Cd+2]", "Potency": "inactive"}
{"compound": "O=Nc1ccc(Nc2ccccc2)cc1", "Potency": "6.31 µM (active)"}
{"compound": "CCCCCCCCn1sccc1=O", "Potency": "7.94 µM (active)"}
{"compound": "COP(=O)(OC)O/C(=C\\Cl)c1cc(Cl)c(Cl)cc1Cl", "Potency": "inactive"}
{"compound": "c1cc(OCC2CO2)cc(OCC2CO2)c1", "note": "(stereo unspecified)", "Potency": "31.6 µM (active)"}
{"compound": "O=[N+]([O-])C(Br)Br", "Potency": "inactive"}
{"compound": "O=C(O)C1C(C(=O)O)C2(Cl)C(Cl)=C(Cl)C1(Cl)C2(Cl)Cl", "note": "(stereo unspecified)", "Potency": "inactive"}
{"compound": "c1ccc2cc3c(cc2c1)-c1cccc2cccc-3c12", "Potency": "inactive"}
{"compound": "C[C@@H]1CC[C@@]2(OC1)O[C@H]1[C@@H](O)[C@H]3[C@@H]4CC[C@H]5C[C@@H](O[C@@H]6O[C@H](CO)[C@H](O[C@@H]7O[C@H](CO)[C@@H](O)[C@H](O[C@@H]8OC[C@@H](O)[C@H](O)[C@H]8O)[C@H]7O[C@@H]7O[C@H](CO)[C@@H](O)[C@H](O[C@@H]8O[C@H](CO)[C@@H](O)[C@H](O)[C@H]8O)[C@H]7O)[C@H](O)[C@H]6O)[C@H](O)C[C@]5(C)[C@H]4CC[C@]3(C)[C@H]1[C@@H]2C", "Potency": "3.98 µM (active)"}
{"compound": "C=CC(=O)OCC(CO)(COC(=O)C=C)COC(=O)C=C", "Potency": "3.98 µM (active)"}
{"compound": "O=[N+]([O-])c1cc(C(F)(F)F)cc([N+](=O)[O-])c1Cl", "Potency": "inactive"}
{"compound": "N#CSCSC#N", "Potency": "15.8 µM (active)"}
{"compound": "N#CC(Cl)Cl", "Potency": "inactive"}
{"compound": "[CH3][Hg][Cl]", "Potency": "12.6 µM (active)"}
{"compound": "CN(C)c1ccc(N=O)cc1", "Potency": "5.01 µM (active)"}
{"compound": "C#CCO", "Potency": "inactive"}
{"compound": "OC(c1ccc(Cl)cc1)(c1ccc(Cl)cc1)C(Cl)(Cl)Cl", "Potency": "inactive"}
{"compound": "O=C(CCl)c1ccccc1", "Potency": "31.6 µM (active)"}
